Measurements: paper PMC5540273 (PLoS ONE, 2017)

What follows are compounds tested on HPK1. Details: concentration: 1 μM, replicates: in singlicate; n = 1.
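Further: KINOMEscan kinase panel screen.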

Compound | %Inh [%]
N#Cc1ccc(-c2cc(-c3c[nH]nc3-c3ccccn3)ccn2)cc1 [GW693028] | 38
CCc1ccnc(/C=C/c2n[nH]c3cc(Sc4ccccc4C(=O)NC)ccc23)c1 | 30
Cc1cccc(-c2nc(Nc3ccc4ncsc4c3)c3ccccc3n2)n1 [GW867588] | 0
O=C1NC(=O)C(N2CCc3ccccc32)=C1c1cccc(Cl)c1 [SB-408010] | 19
NS(=O)(=O)c1cccc(-c2ccc3ncc(N4CCOCC4)nc3c2)c1 [GSK1535721] | 37
CN1c2ccc(CNc3ccc(F)cc3)cc2-c2c(cnn2C)S1(=O)=O | 17
Cn1ccc2ncnc(Oc3ccc(NC(=O)Nc4ccncc4)c(Cl)c3)c21 | 0
COc1cc(Nc2nccc(N3CCC(NC(=O)c4cccc(NC(C)=O)c4)C3)n2)cc(OC)c1OC (stereo not shown) [GSK1379754] | 70
CSc1ccc(-c2cc3ncnc(SCC(=O)O)c3s2)cc1 | 0
CC(C)(C)n1cnc2c(N)ncnc21 [SKF-97359] | 33
Cc1nnc(-c2ccc(C)c(-c3ccc(C(=O)Nc4ccc(NS(C)(=O)=O)cc4)cc3)c2)o1 [GW702865] | 0
COc1ccc(S(=O)(=O)NC2CCN(c3cc(C)nc(Nc4cccc(C#N)c4)n3)CC2)cc1.O=C(O)C(F)(F)F [GSK1653539] | 38
Cc1c2ccc(N(C)c3ccnc(Nc4cccc(S(N)(=O)=O)c4)n3)cc2nn1Cc1ccccc1.Cl.Cl [GW787226] | 76
COc1cc2c(cc1OC[C@@H](O)CO)ncc1c3ccc(C#N)cc3[nH]c21 | 0
O=C(NCCCN1CCOCC1)c1cccc(Nc2nccc(Nc3ccc(Oc4ccccc4)cc3)n2)c1 [GW663929] | 8
Cc1ccc(NC(=O)c2ccnc(N3CCN(C)CC3)c2)cc1-c1ccc(C(=O)NCC2CC2)cc1 [GW775604] | 0
O=C(Nc1n[nH]c2cc(-c3cccc(F)c3)ccc12)C1CC1 [SB-735464] | 0

Compound | %Inh [%]
COc1ccc(Nc2nccc(N3CCC(NC(=O)Nc4cccc(C(C)=O)c4)C3)n2)cc1 (stereo not shown) [GSK1379731] | 40
COCCNC(=O)c1ccc(-c2cc(C(=O)NC3CC3)cc(F)c2C)cc1 [GW868318] | 4
COc1ccc(CNC(=O)NC2CCN(c3ccnc(Nc4ccc(OC)cc4)n3)C2)cc1 (stereo not shown) [GSK1379727] | 38
Nc1nccc(-c2c(-c3ccc(F)cc3)ncn2C2CCN(CC(F)(F)F)CC2)n1 [SB-236560] | 48
O=C(NCCNc1ccnc(Nc2ccc(F)cc2)n1)Nc1ccccc1F [GSK1379880] | 33
O=C(Nc1cccc(-c2nn3ncccc3c2-c2ccnc(Nc3cccc(C(F)(F)F)c3)n2)c1)c1c(F)cccc1F [GSK299495] | 35
COc1ccc(Nc2ncc(C#N)c(Nc3ccccc3C(N)=O)n2)cc1N1CCN(C)CC1.Cl [GSK1558669] | 96.4
O=c1cc(N2CCOCC2)nc2n(Cc3cccc4ccccc34)ccn12 [GSK2333389] | 5
Fc1ccc(-c2ncn(CCCN3CCOCC3)c2-c2ccccn2)cc1 [SB-211742] | 11
CN1c2ccc(NCc3ccc(F)cc3)cc2-c2c(cnn2C)S1(=O)=O | 26
Nc1nc(-c2ccc3c(N)n[nH]c3c2)cc(N2CCCC2)n1 [GSK2227430] | 39
[2H]C([2H])(c1cccc(C(F)(F)F)c1C)n1ccn2c(=O)nc(N3CCOCC3)cc12 [GSK2336394] | 27
CC(C)(CN)c1nc(-c2ccc(Cl)c(O)c2)c(-c2ccncc2)[nH]1.O=C(O)C(F)(F)F [SB-477794] | 46
COc1cc2ncn(-c3cc(OCc4sccc4Cl)c(C(N)=O)s3)c2cc1OC [GSK448459] | 52
COc1cc2c(cc1OCCN1CCN(C)CC1)ncc1c3ccc(C#N)cc3[nH]c21 | 11
Cc1nnc(-c2ccc3occ(-c4ccc(C(C)O)cc4)c3c2)o1 (stereo not shown) | 0
Cn1cc(-c2ccc3c(c2)CCN3C(=O)Cc2ccccc2Cl)c2c(N)ncnc21 [GSK2608885] | 64
